Measured values from publication PMC12136788.
Whole data set: some 5,800 sequences, median “enrichment r” near 0.68, cut for the highest 2% near 11. Only a sample is shown.

B1: chr2:1632407:1632508:-|3pUTR|ENSG00000130508|msi1|total|mutant (ssRNA)
RNA: GGGAGUUCUACAGUCCGACGAUCUUGGUAAGUGAUUGAUAAAAAUUGGUUGGUGUUUCAUGACAUGUGGACUUCUUUUGAAACCGCAAGUCAAAUGCCGUGACCAAAUUGUGGAAGAGAUUUCUGUCAAACCGGAAAUGUGUACAACAGAGGAUUGAGCAUCA
B2: ENSG00000198589:be:win_3901|CDS|ENSG00000198589|bound_else_gene|NA|bound_elsewhere_windowed (ssRNA)
RNA: GGGAGUUCUACAGUCCGACGAUCUCUACUGUGUUUCGUAUUCCUGAGUUCAACUGGUCUCAGAUGCAUCAACGUUUGCUCACUGAUCUAUUAUUUUCAAUAGAAACAGAUAUACAGAUGUGGAGAAGCCAUUCAACAAAGACACAACAGAGGAUUGAGCAUCA
B3: chr6:21593967:21594078:+|5pUTR|ENSG00000124766|unk|FALSE|bound_elsewhere (ssRNA)
RNA: GGGAGUUCUACAGUCCGACGAUCUUAGUGCCGAUUCCGCCCACAGAGAGUCCUGGAGCCACAGUCUUUUUUGCUUUGCAUUGUAGGAGAGGGACUAAGUGCUAGAGACUAUGUCGCUUUCCUGAGCUACCGAGAGCGCUCGUGCAACAGAGGAUUGAGCAUCA
B4: chr9:88477803:88477904:+|3pUTR|ENSG00000106723|msi1|FALSE|bound_elsewhere (ssRNA)
RNA: GGGAGUUCUACAGUCCGACGAUCGACAAUACAAGACAUGAAUCUAUGUAUAAAAUUUAUCGGCCUUUCUCAUUUACCUGCUCUAGUAUUAUUGUAUUGUGUGUGCGUGCGUGUGUGAUGUCAGGCUGCCACGUAAAACUUCAGCAACAGAGGAUUGAGCAUCA
B5: chr17:68278117:68278284:-|CDS|ENSG00000108932|unk|FALSE|unique (ssRNA)
RNA: GGGAGUUCUACAGUCCGACGAUCGCUUUGUUCCAAAGCCAAUGUGUAUACUGAAGUGCCUGAUGGAGGAUGGGGCUGGGCGGUAGCUGUUUCAUUUUUCUUCGUUGAAGUCUUCACCUACGGCAUCAUCAAGACAUUUGGUGUCAACAGAGGAUUGAGCAUCA
B6: ENSG00000112146:stop:overlap|stop_codon|ENSG00000112146|stop_codon|NA|stop_codon (ssRNA)
RNA: GGGAGUUCUACAGUCCGACGAUCACACCCCCUUGUUCUUCGCCAGAGUAAGGAGCUACACAGCUUUCUCAGAAAGGCCUCUGUAGAGCCUCAAGUCCAGUCCUCUAUCACUUUUGCAUGAAUUAAAGUAUAUAGCGCAAAAGACAACAGAGGAUUGAGCAUCA
B7: ENSG00000070961:be:win_5851|3pUTR|ENSG00000070961|bound_else_gene|NA|bound_elsewhere_windowed (ssRNA)
RNA: GGGAGUUCUACAGUCCGACGAUCAUGAAUGUAAUUACCAAAAGAUUUAGAAGUGCAUGUGCUUUGGAGGAUUUGUAUUGAGCUUUUACAGUAUUCAUUUUUCAACUCAAGGCAAUGGCUUUCUACACCAACUCUAAUCCAUAACAACAGAGGAUUGAGCAUCA
B8: ENSG00000070961:be:win_3451|CDS|ENSG00000070961|bound_else_gene|NA|bound_elsewhere_windowed (ssRNA)
RNA: GGGAGUUCUACAGUCCGACGAUCAGGAUAGAAGAUUCAGAGCCUCAUAUCCCCCUUAUUGAUGACACUGAUGCCGAAGAUGAUGCUCCUACAAAACGUAACUCCAGUCCUCCACCCUCUCCCAACAAAAAUAACAAUGCUGUUCAACAGAGGAUUGAGCAUCA
B9: chr11:61866962:61867357:+|3pUTR|ENSG00000134824|msi1|FALSE|unique (ssRNA)
RNA: GGGAGUUCUACAGUCCGACGAUCAGAUUCAGGGGAAGGGCAGGCACCAACAACUCAGAAUGGGGGCUUUCGGGGAGGGCGCCUAGUCCCCCCAGCUCUAAGCAGCCAGGAGGGACCUGCAUCUAAGCAUCUGGGUUGCCAUGGCAACAGAGGAUUGAGCAUCA
B10: chr2:32508095:32508220:+|CDS|ENSG00000115760|unk|total|mutant (ssRNA)
RNA: GGGAGUUCUACAGUCCGACGAUCAGCCGAAGCCGCUUCUGCUGUCUGCCUCCGACUACAUCGUCCACGGGAUGCCAGCACAUCCGGCCUUUCACAAAUUAAAUUAUUGGGGCUCACUGCUUUUGGUACCACCUCUUCUGCAACCAACAGAGGAUUGAGCAUCA
B11: chr14:92797766:92797867:+|CDS|ENSG00000066455|msi1|total|mutant (ssRNA)
RNA: GGGAGUUCUACAGUCCGACGAUCCAUUUUGUGCGAAGAAAAAAGUCAGAACCUGAUGAUGAGCUGCUGUUUGAUUUUCUUAACCGUUCACAGAAGGAGCCUACCGGGAGGGUGGAAAUCAGAAAGGAAAAAGGCAAGACACCUCAACAGAGGAUUGAGCAUCA
B12: chr18:70325936:70326038:+|CDS|ENSG00000170677|unk|total|mutant (ssRNA)
RNA: GGGAGUUCUACAGUCCGACGAUCAGCUUUCGCUCCCAUGGUAAAACACUUCACACCCGAAUUGAGCACUCAAAUGGCCGGUUCCGCUUUUAUGAACAGCCAGAUGUGGAAGGACAUACGUCCACCGUUGAUCUAAUUGAGCAUCAACAGAGGAUUGAGCAUCA
B13: chr11:43405833:43405939:+|CDS|ENSG00000052841|unk|FALSE|unique (ssRNA)
RNA: GGGAGUUCUACAGUCCGACGAUCGGCCCAAACCCCUGACUGUUCCAUAACUGACUUCAGAAAAAGCCACACUCUGUCCUACUUAGUCAAAGAAUUAGAGGUUCGCAUGGAUCUGAAAGCCAAAAUGCCAGAUGACCAUGCACGCAACAGAGGAUUGAGCAUCA
B14: chr6:1612588:1612689:+|3pUTR|ENSG00000054598|msi1|total|mutant (ssRNA)
RNA: GGGAGUUCUACAGUCCGACGAUCUUUAUUCAUGGACUUGUUUUAAAAUGUAAAUUGCAACACCGUAAUUUAUUUUUAAUUUGCCGUUGGAUGUCGUGGACCAAACGCCAGAAAGUGUUCCCAAAACCUGACGUUAAAUUGCCUCAACAGAGGAUUGAGCAUCA
B15: chr2:111862450:111862553:-|CDS|ENSG00000153107|unk|FALSE|unique (ssRNA)
RNA: GGGAGUUCUACAGUCCGACGAUCUCUUUUUCAGGGGUGCAAAGGUUCAACAUUUCAAGCCAUAAUCAGUCUCCAAAGAGACAUAGUAUUUCUCAUUCUCCAAAUAGUAAUUCUAAUGGCUCCUUUCUUGCACCAGAAACGGAGCAACAGAGGAUUGAGCAUCA
B16: chr7:83961326:83961382:-|CDS_3pUTR|ENSG00000075213|msi1_unk|FALSE|overlapping (ssRNA)
RNA: GGGAGUUCUACAGUCCGACGAUCAAACAGGAGGACCCACGAAUUUGAGAGGGCACCCAGGAGUGUCUGAGCUGCAUUACCUCUAGAAACCUCAAACAAGUAGAAACUUGCCUAGACAAUAACUGGAAAAACAAAUGCAAUAUACAACAGAGGAUUGAGCAUCA
B17: ENSG00000124766:be:win_3951|3pUTR|ENSG00000124766|bound_else_gene|NA|bound_elsewhere_windowed (ssRNA)
RNA: GGGAGUUCUACAGUCCGACGAUCGUUUGGGGGAAAAAAAAGAAAAAAUCAUGCCAGCUAAUCAUGUCAAGUUCACUGCCUGUCAGAUUGUUGAUAUAUACCUUCUGUAAAUAACUUUUUUUGAGAAGGAAAUAAAAUCAGCUGCAACAGAGGAUUGAGCAUCA
B18: chr17:29262523:29262623:-|3pUTR|ENSG00000108256|msi1_unk|FALSE|overlapping (ssRNA)
RNA: GGGAGUUCUACAGUCCGACGAUCACUUUGACUGAUAUUGUAAUUUUCAAAUGUAUAAUAUGUUUACAGAUGUGCCCUGCAUUUAGUCUGCCUUGUUCCUAUUUUGAUUUUUGUUGAGUCUCCUGCCUGCUUGCCAAAAGCUAGCAACAGAGGAUUGAGCAUCA
B19: chrX:149581652:149582231:-|three_prime_utr|ENSG00000267978|control|control|control (ssRNA)
RNA: GGGAGUUCUACAGUCCGACGAUCCAAAUGUUCUUUUAAUGGUCAGUUUAAUGAACUUCACCAUCGAAGUUAAUGAAUGACAGUAGUCACACAUAUUGCUGUUUAUGUUAUUUAGGAGUAAGAUUCUUGCUUUUGAGUCACAUGCAACAGAGGAUUGAGCAUCA
B20: chr15:48879495:48879609:+|3pUTR|ENSG00000255302|msi1|total|mutant (ssRNA)
RNA: GGGAGUUCUACAGUCCGACGAUCGACACUAAAUGUGUGUGAAUGUACAAAGAAAACAAACCAUUGCUUAUGCUGUUAUAUACCCGAGAAAUUUUGUUUUGCUUGCUGUUUUAACUUGACAGAUGAAGGACUUCCGUUGAACUUCAACAGAGGAUUGAGCAUCA
B21: chr16:87831719:87831834:-|3pUTR|ENSG00000103257|msi1_unk|FALSE|overlapping (ssRNA)
RNA: GGGAGUUCUACAGUCCGACGAUCCCUGCGUUUGGAGGCCCCUGGGCUCUCACCCAGUCCCCACCCGCCUGCAGAGAGGGAACUAGGGCACCCCUUGUUUCUGUUGUUCCCGUGAAUUUUUUUCGCUAUGGGAGGCAGCCGAGGCAACAGAGGAUUGAGCAUCA
B22: chr8:93925380:93925481:+|3pUTR|ENSG00000164951|msi1|total|mutant (ssRNA)
RNA: GGGAGUUCUACAGUCCGACGAUCAUUUAUUUCUAAAUGUUUUGACUGGGCAUUUUUCUUUUAAUGAAAUAUGUGGACUGCUCCCGCAAACCCUAUUUUCAGCUACUAUUUGAAUAUUCUUGAACACCACCACUGAAGAGUUUCCAACAGAGGAUUGAGCAUCA

Target: T1, UNK ZnF1-6 (called full-length) (human, UniProt Q9C0B0 30-357)
T1 sequence: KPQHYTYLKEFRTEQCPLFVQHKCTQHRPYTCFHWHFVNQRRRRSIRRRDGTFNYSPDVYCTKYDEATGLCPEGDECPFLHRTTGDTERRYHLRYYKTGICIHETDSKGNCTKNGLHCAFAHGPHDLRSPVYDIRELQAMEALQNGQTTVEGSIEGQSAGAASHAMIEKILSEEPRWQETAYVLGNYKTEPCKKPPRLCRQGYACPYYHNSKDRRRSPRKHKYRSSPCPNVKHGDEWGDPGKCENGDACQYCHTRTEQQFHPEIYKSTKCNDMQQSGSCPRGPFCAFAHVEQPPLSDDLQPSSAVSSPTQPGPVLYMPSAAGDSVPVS
Assay: nsRBNS (natural sequence RNA bind-n-seq); RBNS binding buffer (assumed for nsRBNS): 25 mM Tris pH 7.5, 150 mM KCl, 3 mM MgCl2, 0.01% Triton X-100, 500 ug/ml BSA, 20 U/ml SUPERase-In, 4 C; UNK is unkempt and MSI1 is Musashi-1; names of the RNAs are library labels; protein concentration not given here; high values mean tight binding

Binder | binding signal [enrichment R]
B1 | 0.207
B2 | 0.382
B3 | 0.815
B4 | 1.09
B5 | 0.822
B6 | 0.367
B7 | 0.908
B8 | 0.813
B9 | 0.948
B10 | 0.577
B11 | 0.771
B12 | 0.461
B13 | 1.07
B14 | 0.325
B15 | 1.49
B16 | 0.962
B17 | 0.788
B18 | 0.807
B19 | 0.441
B20 | 0.453
B21 | 0.701
B22 | 0.657
